According to article PMC8384837, “Expanding the binding specificity for RNA recognition by a PUF domain”:

Tests used:
Test in all cases: yeast three-hybrid, YBZ-1, SC-Leu-His + 0.5 mM 3-AT, 4 days
Conditions in all cases: tags: N-Gal4 AD-HA kept; label: inside an RPR1-promoter hybrid RNA with tandem MS2 sites; ssRNA
PUM1 PUF domain R1-RKK = PUM1 PUF domain R1-RKK (Homo sapiens, UniProt Q14671 828-1176, S863R;R864K;Q867K)
Outline: (§1)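 Repeat regions from input (SC-Leu) and selection (SC-Leu-His + 0.5 mM 3-AT) plates were PCR-amplified and Illumina-sequenced after four days of growth. The cells were strain YBZ-1 with a LexA–MS2 coat fusion and a HIS3 reporter, co-expressing Pumilio-1 PUF domain libraries and matching RNA elements from a centromeric plasmid. The interaction score is the log change in variant frequency from input to selection, taken in log2 with a pseudocount of 1 for absent variants.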

PUM1 PUF domain R1-KGT = PUM1 PUF domain R1-KGT (Homo sapiens, UniProt Q14671 828-1176, S863K;R864G;Q867T)
Outline: as §1

PUM1 PUF domain R2-EWG = PUM1 PUF domain R2-EWG (Homo sapiens, UniProt Q14671 828-1176, N899E;Y900W;Q903G)
Outline: as §1

PUM1 PUF domain R4-RMI = PUM1 PUF domain R4-RMI (Homo sapiens, UniProt Q14671 828-1176, N971R;H972M;Q975I)
Outline: as §1

PUM1 PUF domain R5-DRN = PUM1 PUF domain R5-DRN (Homo sapiens, UniProt Q14671 828-1176, C1007D;Q1011N)
Outline: as §1

PUM1 PUF domain R4-DFM = PUM1 PUF domain R4-DFM (Homo sapiens, UniProt Q14671 828-1176, N971D;H972F;Q975M)
Outline: as §1

PUM1 PUF domain R6-TWD = target: T1, PUM1 PUF domain R6-TWD (Homo sapiens, UniProt Q14671 828-1176, N1043T;Y1044W;Q1047D)
T1 sequence: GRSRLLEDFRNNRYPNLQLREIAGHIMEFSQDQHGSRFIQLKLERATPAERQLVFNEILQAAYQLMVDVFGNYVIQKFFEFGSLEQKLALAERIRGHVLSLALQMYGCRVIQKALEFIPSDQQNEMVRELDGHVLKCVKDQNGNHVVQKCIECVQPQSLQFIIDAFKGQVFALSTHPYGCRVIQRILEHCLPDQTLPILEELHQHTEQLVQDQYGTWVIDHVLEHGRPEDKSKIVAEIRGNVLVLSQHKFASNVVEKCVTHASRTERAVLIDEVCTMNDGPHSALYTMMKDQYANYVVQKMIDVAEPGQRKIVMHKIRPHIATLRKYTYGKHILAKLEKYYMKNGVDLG
Outline: as §1

PUM1 PUF domain R5-RLM = PUM1 PUF domain R5-RLM (Homo sapiens, UniProt Q14671 828-1176, C1007R;R1008L;Q1011M)
Outline: as §1

PUM1 PUF domain R3-KFN = PUM1 PUF domain R3-KFN (Homo sapiens, UniProt Q14671 828-1176, C935K;R936F;Q939N)
Outline: as §1

PUM1 PUF domain R3-IFK = PUM1 PUF domain R3-IFK (Homo sapiens, UniProt Q14671 828-1176, C935I;R936F;Q939K)
Outline: as §1

GGCUAGAACUAGUGGAUCCCCCGGCGCCCGGCGGCUCGAGCCCGGGUAAGUGUAAAUUGUCUGCAUGCCGCCGGGCGCCAUGCCUGCAGGUCGACUCUAGAAAACAUG
binding signal (PUM1 PUF domain R1-RKK): 3.57 log2 enrichment (interaction score)
binding signal (PUM1 PUF domain R1-KGT): 3.61 log2 enrichment (interaction score)

GGCUAGAACUAGUGGAUCCCCCGGCGCCCGGCGGCUCGAGCCCGGGUAAGUGUAAAAAGUCUGCAUGCCGCCGGGCGCCAUGCCUGCAGGUCGACUCUAGAAAACAUG
binding signal (PUM1 PUF domain R2-EWG): 8.11 log2 enrichment (interaction score)

GGCUAGAACUAGUGGAUCCCCCGGCGCCCGGCGGCUCGAGCCCGGGUAAGUGUAAAUCGUCUGCAUGCCGCCGGGCGCCAUGCCUGCAGGUCGACUCUAGAAAACAUG
binding signal (PUM1 PUF domain R1-KGT): 4.83 log2 enrichment (interaction score)

GGCUAGAACUAGUGGAUCCCCCGGCGCCCGGCGGCUCGAGCCCGGGUAAGUGUAAAUAGUCUGCAUGCCGCCGGGCGCCAUGCCUGCAGGUCGACUCUAGAAAACAUG
binding signal (PUM1 PUF domain R4-RMI): 3.31 log2 enrichment (interaction score)
binding signal (PUM1 PUF domain R5-DRN): 3.15 log2 enrichment (interaction score)
binding signal (PUM1 PUF domain R4-DFM): 5.89 log2 enrichment (interaction score)

GGCUAGAACUAGUGGAUCCCCCGGCGCCCGGCGGCUCGAGCCCGGGUAAGUGAAAAUAGUCUGCAUGCCGCCGGGCGCCAUGCCUGCAGGUCGACUCUAGAAAACAUG
binding signal (PUM1 PUF domain R6-TWD): 3.18 log2 enrichment (interaction score)

GGCUAGAACUAGUGGAUCCCCCGGCGCCCGGCGGCUCGAGCCCGGGUAAGUGUAAAGAGUCUGCAUGCCGCCGGGCGCCAUGCCUGCAGGUCGACUCUAGAAAACAUG
binding signal (PUM1 PUF domain R2-EWG): 4.05 log2 enrichment (interaction score)

GGCUAGAACUAGUGGAUCCCCCGGCGCCCGGCGGCUCGAGCCCGGGUAAGUGUUAAUAGUCUGCAUGCCGCCGGGCGCCAUGCCUGCAGGUCGACUCUAGAAAACAUG
binding signal (PUM1 PUF domain R5-RLM): 2.52 log2 enrichment (interaction score)

GGCUAGAACUAGUGGAUCCCCCGGCGCCCGGCGGCUCGAGCCCGGGUAAGUGUCAAUAGUCUGCAUGCCGCCGGGCGCCAUGCCUGCAGGUCGACUCUAGAAAACAUG
binding signal (PUM1 PUF domain R5-DRN): 1.45 log2 enrichment (interaction score)
binding signal (PUM1 PUF domain R5-RLM): 1.79 log2 enrichment (interaction score)

GGCUAGAACUAGUGGAUCCCCCGGCGCCCGGCGGCUCGAGCCCGGGUAAGUGUACAUAGUCUGCAUGCCGCCGGGCGCCAUGCCUGCAGGUCGACUCUAGAAAACAUG
binding signal (PUM1 PUF domain R4-DFM): 5.35 log2 enrichment (interaction score)

GGCUAGAACUAGUGGAUCCCCCGGCGCCCGGCGGCUCGAGCCCGGGUAAGUGUAAUUAGUCUGCAUGCCGCCGGGCGCCAUGCCUGCAGGUCGACUCUAGAAAACAUG
binding signal (PUM1 PUF domain R3-KFN): 3.99 log2 enrichment (interaction score)
binding signal (PUM1 PUF domain R3-IFK): 2.58 log2 enrichment (interaction score)
